CYP2C19 inhib – blockers of cytochrome P450 2C19 activity – biochemical, luminescence, ADME assay, primary screen; P33261; CYP2C19 Supersomes, luciferin-H EGE luminescence, 30 min; inhibition, % at 5 µM; actives 21% (n = 96,000); AID 778, 2007;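 active = CYP2C19 inhibition above a set limit at 5 µM in the primary screen, cut at about 50% in these data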;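 also: plate controls were negative control wells for no effect and 2.5 mM tranylcypromine positive control for full effect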
CD11b adhes enh – enhancers of CD11b/CD18 adhesion to fibrinogen, primary screen, K562 cells, luminescence; ATPlite luminescence; activation, % at 10 µM; actives 0.07% (n = 93,000); AID 1499, 2009;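 active = 10 µM primary screen giving 50% or more activity, confirmed by 40% or more on retest at that dose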
Target sequence (P05107 whole entry, looked up, other chains not shown): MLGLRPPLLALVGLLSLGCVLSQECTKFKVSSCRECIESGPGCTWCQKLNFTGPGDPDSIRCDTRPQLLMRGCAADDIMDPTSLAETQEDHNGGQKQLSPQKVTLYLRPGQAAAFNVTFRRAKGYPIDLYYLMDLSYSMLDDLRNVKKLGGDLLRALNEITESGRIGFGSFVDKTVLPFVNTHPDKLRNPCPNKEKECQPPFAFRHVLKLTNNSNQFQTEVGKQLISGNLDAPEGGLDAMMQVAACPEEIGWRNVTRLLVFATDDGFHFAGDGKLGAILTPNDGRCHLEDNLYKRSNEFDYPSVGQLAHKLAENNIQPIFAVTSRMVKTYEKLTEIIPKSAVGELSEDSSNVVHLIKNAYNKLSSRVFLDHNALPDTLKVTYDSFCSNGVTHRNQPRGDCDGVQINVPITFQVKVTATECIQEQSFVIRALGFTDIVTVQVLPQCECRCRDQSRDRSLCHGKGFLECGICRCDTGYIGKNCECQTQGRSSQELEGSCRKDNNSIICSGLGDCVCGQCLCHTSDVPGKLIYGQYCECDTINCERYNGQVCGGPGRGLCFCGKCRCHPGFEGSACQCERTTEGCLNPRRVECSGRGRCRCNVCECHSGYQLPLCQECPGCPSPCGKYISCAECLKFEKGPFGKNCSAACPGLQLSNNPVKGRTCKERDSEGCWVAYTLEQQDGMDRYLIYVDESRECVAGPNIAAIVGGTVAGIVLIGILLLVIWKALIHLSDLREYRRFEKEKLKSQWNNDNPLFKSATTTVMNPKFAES
CYP2C9 inh – blockers of cytochrome P450 2C9 activity – biochemical, luminescence, ADME assay, primary screen | P11712 | CYP2C9 Supersomes, luciferin-H conversion | inhibition, % at 5 µM | actives 20% (n = 96,000);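 active = blocking of liver enzyme CYP2C9 beyond about 50% at 5 µM, limit read from the data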
Mac1 fbg inh – inhibitors of CD11b/CD18 adhesion to fibrinogen, primary screen, K562 cells, luminescence; Integrin beta-2 (Homo sapiens) + Integrin alpha-M (Homo sapiens), P05107+P11215; ATPlite luminescence; Mn2+ added to activate the integrin; inhibition, % at 10 µM; actives 0.54% (n = 93,000); AID 1497, 2009;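 active = primary inhibition of 50% or more at 10 µM, then 40% or more on retest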
CYP2C9 activ – human CYP2C9 activators, primary screen, biochemical, luminescence; actives 1.4% (n = 96,000); recombinant CYP2C9, luciferin-H conversion; stronger effect = higher value; factor 1 = untreated enzyme, 0 = blocked; Cytochrome P450 2C9 (Homo sapiens), P11712; activation factor at 5 µM; AID 1024, 2008;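 active = activation factor of 2 or more for CYP2C9 at a 5 µM dose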;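 also: 0 = sulfaphenazole-blocked wells and 1 = vehicle-only wells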
CYP2C19 act – human CYP2C19 activators, primary screen, biochemical, luminescence; Cytochrome P450 2C19 (Homo sapiens), P33261; AID 1025, 2008; activation factor at 5 µM; 96,000 tested, under 10 active; recombinant CYP2C19, luciferin-H EGE luminescence; stronger effect = higher value; 0 = fully inhibited enzyme, 1 = untreated enzyme;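 active = activation factor of at least 2 at 5 µM in the primary screen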;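 also: 0 = wells with 2.5 mM tranylcypromine and 1 = vehicle-only wells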
* hit, by the source's call. Rows were chosen to be rich in hits. Some 28% of all compounds tested hit in one or more screens of this group.

For CCCCn1c(CN2CCN(c3ccccc3)CC2)nc2c1c(=O)n(C)c(=O)n2C the results were CYP2C19 inhib 7, CD11b adhes enh -2, CYP2C9 inh 8, Mac1 fbg inh 65*, CYP2C9 activ 0.9 and CYP2C19 act 0.9.
For CC(NC(=O)CSc1nc(=O)cc(N)n1CCc1ccccc1)c1ccccc1 (centres undefined) the results were CYP2C19 inhib 27, CYP2C9 inh 17, CYP2C9 activ 0.8 and CYP2C19 act 0.7.
`O=S(=O)(/N=C(/c1ccc(Cl)cc1)N1CCOCC1)c1ccc(Cl)cc1` gave CYP2C19 inhib 0, CYP2C9 inh -3, CYP2C9 activ 1 and CYP2C19 act 1.
Screening O=C(NCCNC(=O)c1cc(OCC(F)(F)F)ccc1OCC(F)(F)F)Nc1ccccc1 returned CYP2C19 inhib 22, CYP2C9 inh 57*, CYP2C9 activ 0.4 and CYP2C19 act 0.8.
`CCN1CCN(CC(O)COC(C)C)CC1` (centres undefined) gave CYP2C19 inhib 22, CYP2C9 inh -23, CYP2C9 activ 1.2 and CYP2C19 act 0.8.
Screening O=C(c1cccc([N+](=O)[O-])c1)n1nc(-c2ccccc2)nc1NCc1ccccc1 returned CD11b adhes enh 1 and Mac1 fbg inh 1.
Screening CCCS(=O)(=O)N1CCN(Cc2ccccc2OCC)CC1 returned CYP2C19 inhib 75*, CD11b adhes enh -2, CYP2C9 inh 4, Mac1 fbg inh -7, CYP2C9 activ 1 and CYP2C19 act 0.2.
CC(=O)C(Sc1ccc2nnc(-c3ccc(F)cc3)n2n1)C(C)=O was read as CYP2C19 inhib 13, CD11b adhes enh -2, CYP2C9 inh 70*, Mac1 fbg inh 0, CYP2C9 activ 0.3 and CYP2C19 act 0.9.
Cc1ccc2nc(N3CCN(S(=O)(=O)c4ccc5c(c4)OCCO5)CC3)c(C#N)cc2c1 was read as CYP2C19 inhib 70*, CYP2C9 inh 50*, CYP2C9 activ 0.5 and CYP2C19 act 0.3.
Cc1cc2c(c(=O)n1C1CC1)C(c1cccc(Cl)c1)C(C#N)=C(N)O2 (centres undefined) was read as CYP2C19 inhib 6, CD11b adhes enh -4, CYP2C9 inh 12, Mac1 fbg inh -7, CYP2C9 activ 0.9 and CYP2C19 act 0.9.
For NC(=O)c1ncc(C(F)(F)F)cc1Oc1ccc(C(F)(F)F)cc1 the results were CYP2C19 inhib 75*, CD11b adhes enh -2, CYP2C9 inh 19, Mac1 fbg inh -8, CYP2C9 activ 0.8 and CYP2C19 act 0.2.
For O=C(NCCN1CCOCC1)c1cc(S(=O)(=O)NCCCN2CCCC2=O)ccc1Cl the results were CYP2C19 inhib -24, CD11b adhes enh -1, CYP2C9 inh -33, Mac1 fbg inh 1, CYP2C9 activ 1.3 and CYP2C19 act 1.2.
Screening CC(=O)c1c(N2CCOCC2)nc(=S)n(-c2ccc([N+](=O)[O-])cc2)c1C returned CYP2C19 inhib 6, CD11b adhes enh -1, CYP2C9 inh 19, Mac1 fbg inh -30, CYP2C9 activ 0.8 and CYP2C19 act 0.9.
For COc1ccc(NC(=O)CN2CCN(c3ccccc3F)CC2)cc1 the results were CYP2C19 inhib 55*, CD11b adhes enh -2, CYP2C9 inh 68*, Mac1 fbg inh -4, CYP2C9 activ 0.3 and CYP2C19 act 0.4.
COc1ccc(NC(=O)CN2CCN(CC(=O)Nc3ccc(OC)c(OC)c3)CC2)cc1 was read as CYP2C19 inhib 11, CD11b adhes enh 1, CYP2C9 inh -8, Mac1 fbg inh -1, CYP2C9 activ 1.1 and CYP2C19 act 0.9.
CC(=O)CSc1nnc(-c2ccncc2)n1C was read as CYP2C19 inhib 42, CD11b adhes enh 1, CYP2C9 inh 8, Mac1 fbg inh -12, CYP2C9 activ 0.9 and CYP2C19 act 0.6.
`CCN1CCN(S(=O)(=O)Cc2ccccc2)CC1` gave CYP2C19 inhib 52*, CD11b adhes enh -1, CYP2C9 inh -49, Mac1 fbg inh 0, CYP2C9 activ 1.5 and CYP2C19 act 0.5.
`CCOCCCNS(=O)(=O)c1ccc(-n2cnnn2)c(OC)c1` gave CYP2C19 inhib 89*, CD11b adhes enh -5, CYP2C9 inh -34, Mac1 fbg inh 1, CYP2C9 activ 1.3 and CYP2C19 act 0.1.
For COc1ccc(C2(CNC(=O)c3ccco3)CCOCC2)cc1 the results were CYP2C19 inhib 4, CYP2C9 inh 19, CYP2C9 activ 0.8 and CYP2C19 act 1.
For O=C1CC(c2ccccc2)CC(O)=C1C=NCc1ccc(Cl)cc1 (centres undefined) the results were CYP2C19 inhib 29, CD11b adhes enh 12, CYP2C9 inh 14, Mac1 fbg inh -10, CYP2C9 activ 0.9 and CYP2C19 act 0.7.
Screening COc1ccc2nc(N3CCCC3)[nH]c2c1 returned CYP2C19 inhib 7, CD11b adhes enh 5, CYP2C9 inh 2, Mac1 fbg inh 0, CYP2C9 activ 1 and CYP2C19 act 0.9.
For CC(NC(=O)Nc1ccc(Cl)cc1)C(c1cccs1)N1CCOCC1 (centres undefined) the results were CYP2C19 inhib 68*, CD11b adhes enh 1, CYP2C9 inh 49, Mac1 fbg inh -8, CYP2C9 activ 0.5 and CYP2C19 act 0.3.
For C=CC(=C)CC(NC)c1ccccc1 (centres undefined) the results were CYP2C19 inhib -1, CD11b adhes enh 2, CYP2C9 inh -10, Mac1 fbg inh 9, CYP2C9 activ 1.1 and CYP2C19 act 1.
`CC(C)NC(=O)COC(=O)c1ccc(Cl)c(S(=O)(=O)N2CCCC2)c1` gave CYP2C19 inhib -4, CD11b adhes enh -5, CYP2C9 inh -11, Mac1 fbg inh 4, CYP2C9 activ 1.1 and CYP2C19 act 1.
`Cc1ccc(Cn2c(NCCCn3ccnc3)nc3c2c(=O)n(C)c(=O)n3C)cc1` gave CYP2C19 inhib 98*, CD11b adhes enh 117, CYP2C9 inh 99*, Mac1 fbg inh -4, CYP2C9 activ 0 and CYP2C19 act 0.
`Cn1c(SCCOc2ccccc2Cl)nnc1-c1ccncc1` gave CYP2C19 inhib 97*, CD11b adhes enh 4, CYP2C9 inh 62*, Mac1 fbg inh 10, CYP2C9 activ 0.4 and CYP2C19 act 0.
For COc1ccc2c(c1)c(=O)oc1cc3occ(C(C)(C)C)c3cc12 the results were CYP2C19 inhib 10, CD11b adhes enh 6, CYP2C9 inh 5, Mac1 fbg inh -24, CYP2C9 activ 1 and CYP2C19 act 0.9.
`COc1ccc2c(=O)c3c(=O)n(Cc4ccco4)c(-c4ccccc4)nc3oc2c1` gave CYP2C19 inhib 73*, CD11b adhes enh 0, CYP2C9 inh 73*, Mac1 fbg inh -5, CYP2C9 activ 0.3 and CYP2C19 act 0.3.
Screening COc1ccc(/C=c2/sc3nc(-c4ccccc4)c(-c4ccccc4)n3c2=O)cc1 returned CD11b adhes enh 2 and Mac1 fbg inh 0.

Source: PubChem (Sanford-Burnham Center for Chemical Genomics)
